# Records with an inconclusive call do not appear. Entries that show only a call come without a potency. Calls of active or inactive are those of the source. Calls come from the whole dose curve; as a rule, active = well fitted curve in the direction sought with a large enough effect; inconclusive = small, poorly fitted or top-dose-only effect, or another doubt; inactive = no such curve, though single readings can be large or run the other way.
# Assay: qHTS for differential inhibitors of proliferation of Plasmodium falciparum line 7G8 (AID 1815);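 note: parasite growth measured after three days of incubation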
# Conditions: Plasmodium falciparum 7G8 proliferation inhibition; series mostly up to 28.7 µM
# Potency is the fitted concentration of half-maximal effect.
row,Structure (SMILES),Potency
1,CC(C)(C(=O)O)c1ccc(C(O)CCCN2CCC(C(O)(c3ccccc3)c3ccccc3)CC2)cc1 (centres undefined),inactive
2,CCN(CC)CCNC(=O)c1cc(Cl)c(N)cc1OC,inactive
3,CCN(CC)CCOC(=O)C1(C2CCCCC2)CCCCC1,8.91 µM (active)
4,CC(CN(C)C)CN1c2ccccc2CCc2ccccc21 (centres undefined),8.91 µM (active)
5,OCc1cc(C(O)CNCCCCCCOCCCCc2ccccc2)ccc1O (centres undefined),8.91 µM (active)
6,CN1CCN(C2Cc3ccccc3Sc3ccc(Cl)cc32)CC1 (centres undefined),6.31 µM (active)
7,CC(CN1c2ccccc2Sc2ccccc21)N(C)C (centres undefined),7.08 µM (active)
8,CC(C)(C)c1onc(OCP(=O)(O)O)c1CC(N)C(=O)O (centres undefined),inactive
9,C=Cc1c(C)c2cc3[nH]c(cc4nc(cc5nc(cc1[nH]2)C(C)=C5CCC(=O)O)C(CCC(=O)O)=C4C)c(C)c3C=C,inactive
10,N=c1c[n+](N2CCOCC2)[n-]o1,inactive

# Assay: qHTS for differential inhibitors of proliferation of Plasmodium falciparum line GB4 (AID 1816);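 note: parasite growth measured after 72 h incubation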
# Conditions: Potency: Plasmodium falciparum GB4 proliferation inhibition; series mostly up to 28.7 µM
row,Structure (SMILES),Potency
1,CC(C)(C(=O)O)c1ccc(C(O)CCCN2CCC(C(O)(c3ccccc3)c3ccccc3)CC2)cc1 (centres undefined),inactive
2,CCN(CC)CCNC(=O)c1cc(Cl)c(N)cc1OC,inactive
3,CCN(CC)CCOC(=O)C1(C2CCCCC2)CCCCC1,14.1 µM (active)
4,CC(CN(C)C)CN1c2ccccc2CCc2ccccc21 (centres undefined),5.62 µM (active)
5,OCc1cc(C(O)CNCCCCCCOCCCCc2ccccc2)ccc1O (centres undefined),8.91 µM (active)
6,CC1=C(CC(=O)O)c2cc(F)ccc2/C1=C\c1ccc(S(C)(=O)=O)cc1,inactive
7,CN1CCN(C2Cc3ccccc3Sc3ccc(Cl)cc32)CC1 (centres undefined),11.2 µM (active)
8,CC(CN1c2ccccc2Sc2ccccc21)N(C)C (centres undefined),6.31 µM (active)
9,COc1ccc(Cl)cc1C(=O)NCCc1ccc(S(=O)(=O)NC(=O)NC2CCCCC2)cc1,inactive
10,CC(C)(C)c1onc(OCP(=O)(O)O)c1CC(N)C(=O)O (centres undefined),inactive
11,C=Cc1c(C)c2cc3[nH]c(cc4nc(cc5nc(cc1[nH]2)C(C)=C5CCC(=O)O)C(CCC(=O)O)=C4C)c(C)c3C=C,inactive
12,N=c1c[n+](N2CCOCC2)[n-]o1,inactive

# Assay: qHTS for differential inhibitors of proliferation of Plasmodium falciparum line 3D7 (AID 1876)
# Conditions: P. falciparum 3D7 proliferation inhibition; series mostly up to 28.7 µM
row,Structure (SMILES),Potency
1,CC(C)(C(=O)O)c1ccc(C(O)CCCN2CCC(C(O)(c3ccccc3)c3ccccc3)CC2)cc1 (centres undefined),inactive
2,CCN(CC)CCNC(=O)c1cc(Cl)c(N)cc1OC,inactive
3,CC(CN(C)C)CN1c2ccccc2CCc2ccccc21 (centres undefined),8.91 µM (active)
4,CCCCCCCCCCCCCCCC(=O)NCCO,12.6 µM (active)
5,OCc1cc(C(O)CNCCCCCCOCCCCc2ccccc2)ccc1O (centres undefined),8.91 µM (active)
6,CC1=C(CC(=O)O)c2cc(F)ccc2/C1=C\c1ccc(S(C)(=O)=O)cc1,inactive
7,CN1CCN(C2Cc3ccccc3Sc3ccc(Cl)cc32)CC1 (centres undefined),10 µM (active)
8,CC(CN1c2ccccc2Sc2ccccc21)N(C)C (centres undefined),14.1 µM (active)
9,COc1ccc(Cl)cc1C(=O)NCCc1ccc(S(=O)(=O)NC(=O)NC2CCCCC2)cc1,inactive
10,CC(C)(C)c1onc(OCP(=O)(O)O)c1CC(N)C(=O)O (centres undefined),inactive
11,C=Cc1c(C)c2cc3[nH]c(cc4nc(cc5nc(cc1[nH]2)C(C)=C5CCC(=O)O)C(CCC(=O)O)=C4C)c(C)c3C=C,inactive
12,O=C1N=C(O)CN1/N=C/c1ccc(-c2ccc([N+](=O)[O-])cc2)o1,11.2 µM (active)
